# Experimental data as given in article PMC11006913.
# Residue numbers refer to the chain shown, from its start.
# Legend:
# Assay in all cases: PBM; 200 nM protein, PBS
# Settings in all cases: dsDNA, one strand shown
# SHOX [1] = target: SHOX (Homo sapiens, UniProt O15266 103-189)
# PAX4 [2] = target: T1, PAX4 (Homo sapiens, UniProt O43316 9-242, R200K)
# T1 sequence: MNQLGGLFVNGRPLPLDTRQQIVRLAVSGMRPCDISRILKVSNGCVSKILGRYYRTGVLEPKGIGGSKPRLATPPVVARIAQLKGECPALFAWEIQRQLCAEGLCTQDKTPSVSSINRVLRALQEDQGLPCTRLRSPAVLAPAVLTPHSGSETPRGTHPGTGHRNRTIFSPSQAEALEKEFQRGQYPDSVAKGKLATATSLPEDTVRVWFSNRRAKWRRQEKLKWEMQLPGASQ
# PAX4 [3] = target: T2, PAX4 (Homo sapiens, UniProt O43316 9-242)
# T2 sequence: T1 sequence with K192R
# MSX2 [4] = target: MSX2 (Homo sapiens, UniProt P35548 130-214, R199I)
# ALX1 [5] = target: ALX1 (Homo sapiens, UniProt Q15699 118-204, L144V)
# PAX4 [6] = target: T3, PAX4 (Homo sapiens, UniProt O43316 9-242, R200Q)
# T3 sequence: T1 sequence with K192Q
# SHOX [7] = target: SHOX (Homo sapiens, UniProt O15266 103-189, R173C)
# ALX1 [8] = target: ALX1 (Homo sapiens, UniProt Q15699 118-204, L144R)
# PAX4 [9] = target: T4, PAX4 (Homo sapiens, UniProt O43316 9-242, F177V)
# T4 sequence: T1 sequence with F169V, K192R
# MSX2 [10] = target: MSX2 (Homo sapiens, UniProt P35548 130-214)
# PAX4 [11] = target: T5, PAX4 (Homo sapiens, UniProt O43316 9-242, F177Y)
# T5 sequence: T1 sequence with F169Y, K192R
# MSX2 [12] = target: MSX2 (Homo sapiens, UniProt P35548 130-214, F161Y)
# PAX4 [13] = target: T6, PAX4 (Homo sapiens, UniProt O43316 9-242, R227W)
# T6 sequence: T1 sequence with K192R, R219W
# ALX1 [14] = target: ALX1 (Homo sapiens, UniProt Q15699 118-204)
# HOXB6 [15] = target: HOXB6 (Homo sapiens, UniProt P17509 132-218, K202E)
# HOXB6 [16] = target: HOXB6 (Homo sapiens, UniProt P17509 132-218)
# PRRX1 [17] = target: PRRX1 (Homo sapiens, UniProt P54821 80-166, F113S)
# ALX3 [18] = target: ALX3 (Homo sapiens, UniProt O95076 139-225)
# PRRX1 [19] = target: PRRX1 (Homo sapiens, UniProt P54821 80-166)
# HOXA2 [20] = target: HOXA2 (Homo sapiens, UniProt O43364 129-215, R185T)
# ALX3 [21] = target: ALX3 (Homo sapiens, UniProt O95076 139-225, N203Q)
# HOXA2 [22] = target: HOXA2 (Homo sapiens, UniProt O43364 129-215, R185K)
# ALX3 [23] = target: ALX3 (Homo sapiens, UniProt O95076 139-225, L168Q)
# ALX3 [24] = target: ALX3 (Homo sapiens, UniProt O95076 139-225, L168V)
# HOXA2 [25] = target: HOXA2 (Homo sapiens, UniProt O43364 129-215, Y150S)
# ALX3 [26] = target: ALX3 (Homo sapiens, UniProt O95076 139-225, N203S)
# HOXA2 [27] = target: HOXA2 (Homo sapiens, UniProt O43364 129-215)
# HOXB9 [28] = target: HOXB9 (Homo sapiens, UniProt P17482 171-250)
# HOXB9 [29] = target: HOXB9 (Homo sapiens, UniProt P17482 171-250, R186Q)
# PITX2 = PITX2 (Homo sapiens, UniProt Q99697 72-157)
# ALX1 (Homo sapiens, UniProt Q15699 118-204, L144V), sequence (Q15699 118-204 L144V): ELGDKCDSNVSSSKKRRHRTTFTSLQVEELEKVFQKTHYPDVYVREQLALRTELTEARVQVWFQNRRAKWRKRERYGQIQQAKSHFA
# SHOX (Homo sapiens, UniProt O15266 103-189), sequence (O15266 103-189): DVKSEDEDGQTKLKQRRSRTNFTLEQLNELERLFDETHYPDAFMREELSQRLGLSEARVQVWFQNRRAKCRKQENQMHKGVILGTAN
# MSX2 (Homo sapiens, UniProt P35548 130-214), sequence (P35548 130-214): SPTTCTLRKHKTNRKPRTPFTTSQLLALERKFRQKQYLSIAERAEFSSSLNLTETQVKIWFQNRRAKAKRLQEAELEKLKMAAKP
# ALX1 (Homo sapiens, UniProt Q15699 118-204), sequence (Q15699 118-204): as the sequence (Q15699 118-204 L144V) above, with V27L counted along it
# ALX1 (Homo sapiens, UniProt Q15699 118-204, L144R), sequence (Q15699 118-204 L144R): as the sequence (Q15699 118-204 L144V) above, with V27R counted along it
# MSX2 (Homo sapiens, UniProt P35548 130-214, R199I), sequence (P35548 130-214 R199I): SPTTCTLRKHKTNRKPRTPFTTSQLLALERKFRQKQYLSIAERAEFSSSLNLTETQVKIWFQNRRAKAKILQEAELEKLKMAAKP
# MSX2 (Homo sapiens, UniProt P35548 130-214, F161Y), sequence (P35548 130-214 F161Y): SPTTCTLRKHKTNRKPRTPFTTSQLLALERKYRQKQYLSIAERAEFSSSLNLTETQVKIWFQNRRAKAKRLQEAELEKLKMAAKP
# SHOX (Homo sapiens, UniProt O15266 103-189, R173C), sequence (O15266 103-189 R173C): as the sequence (O15266 103-189) above, with R71C counted along it
# ALX3 (Homo sapiens, UniProt O95076 139-225), sequence (O95076 139-225): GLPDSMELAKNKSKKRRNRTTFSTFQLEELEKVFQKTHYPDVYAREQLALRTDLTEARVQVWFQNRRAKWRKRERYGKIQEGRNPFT
# HOXB9 (Homo sapiens, UniProt P17482 171-250, R186Q), sequence (P17482 171-250 R186Q): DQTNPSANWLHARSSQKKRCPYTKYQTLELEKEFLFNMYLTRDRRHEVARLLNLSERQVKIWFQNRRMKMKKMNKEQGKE
# HOXA2 (Homo sapiens, UniProt O43364 129-215, R185K), sequence (O43364 129-215 R185K): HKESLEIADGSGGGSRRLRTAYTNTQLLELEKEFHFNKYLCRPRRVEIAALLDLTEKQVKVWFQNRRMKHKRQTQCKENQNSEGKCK
# PRRX1 (Homo sapiens, UniProt P54821 80-166), sequence (P54821 80-166): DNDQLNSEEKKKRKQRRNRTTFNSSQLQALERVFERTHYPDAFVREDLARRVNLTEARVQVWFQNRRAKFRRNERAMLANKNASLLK
# ALX3 (Homo sapiens, UniProt O95076 139-225, N203S), sequence (O95076 139-225 N203S): as the sequence (O95076 139-225) above, with N65S counted along it
# HOXA2 (Homo sapiens, UniProt O43364 129-215, R185T), sequence (O43364 129-215 R185T): as the sequence (O43364 129-215 R185K) above, with K57T counted along it
# ALX3 (Homo sapiens, UniProt O95076 139-225, L168V), sequence (O95076 139-225 L168V): as the sequence (O95076 139-225) above, with L30V counted along it
# ALX3 (Homo sapiens, UniProt O95076 139-225, N203Q), sequence (O95076 139-225 N203Q): as the sequence (O95076 139-225) above, with N65Q counted along it
# HOXB6 (Homo sapiens, UniProt P17509 132-218), sequence (P17509 132-218): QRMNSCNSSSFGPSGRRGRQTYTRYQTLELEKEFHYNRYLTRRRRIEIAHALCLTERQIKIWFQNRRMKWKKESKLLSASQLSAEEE
# HOXA2 (Homo sapiens, UniProt O43364 129-215), sequence (O43364 129-215): as the sequence (O43364 129-215 R185K) above, with K57R counted along it
# ALX3 (Homo sapiens, UniProt O95076 139-225, L168Q), sequence (O95076 139-225 L168Q): as the sequence (O95076 139-225) above, with L30Q counted along it
# HOXB6 (Homo sapiens, UniProt P17509 132-218, K202E), sequence (P17509 132-218 K202E): as the sequence (P17509 132-218) above, with K71E counted along it
# HOXB9 (Homo sapiens, UniProt P17482 171-250), sequence (P17482 171-250): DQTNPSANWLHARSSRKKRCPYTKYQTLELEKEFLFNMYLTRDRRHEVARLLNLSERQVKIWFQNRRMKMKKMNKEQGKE
# HOXA2 (Homo sapiens, UniProt O43364 129-215, Y150S), sequence (O43364 129-215 Y150S): as the sequence (O43364 129-215 R185K) above, with Y22S, K57R counted along it
# PRRX1 (Homo sapiens, UniProt P54821 80-166, F113S), sequence (P54821 80-166 F113S): as the sequence (P54821 80-166) above, with F34S counted along it
sequence,measurement,setting,value
CGGACAGC,binding signal,SHOX [1],"7.13 upbm affinity estimate (log intensity, higher = more binding, comparable within an allelic series)"
same,binding signal,PAX4 [2],"9.47 upbm affinity estimate (log intensity, higher = more binding, comparable within an allelic series)"
same,binding signal,PAX4 [3],"9.43 upbm affinity estimate (log intensity, higher = more binding, comparable within an allelic series)"
same,binding signal,MSX2 [4],"9.52 upbm affinity estimate (log intensity, higher = more binding, comparable within an allelic series)"
same,binding signal,ALX1 [5],"6.29 upbm affinity estimate (log intensity, higher = more binding, comparable within an allelic series)"
same,binding signal,PAX4 [6],"9.47 upbm affinity estimate (log intensity, higher = more binding, comparable within an allelic series)"
same,binding signal,SHOX [7],"7.17 upbm affinity estimate (log intensity, higher = more binding, comparable within an allelic series)"
same,binding signal,ALX1 [8],"6.43 upbm affinity estimate (log intensity, higher = more binding, comparable within an allelic series)"
same,binding signal,PAX4 [9],"9.4 upbm affinity estimate (log intensity, higher = more binding, comparable within an allelic series)"
same,binding signal,MSX2 [10],"9.55 upbm affinity estimate (log intensity, higher = more binding, comparable within an allelic series)"
same,binding signal,PAX4 [11],"9.46 upbm affinity estimate (log intensity, higher = more binding, comparable within an allelic series)"
same,binding signal,MSX2 [12],"9.53 upbm affinity estimate (log intensity, higher = more binding, comparable within an allelic series)"
same,binding signal,PAX4 [13],"9.46 upbm affinity estimate (log intensity, higher = more binding, comparable within an allelic series)"
same,binding signal,ALX1 [14],"6.5 upbm affinity estimate (log intensity, higher = more binding, comparable within an allelic series)"
AATTAGAG,binding signal,SHOX [1],"11.6 upbm affinity estimate (log intensity, higher = more binding, comparable within an allelic series)"
same,binding signal,PAX4 [2],"11.7 upbm affinity estimate (log intensity, higher = more binding, comparable within an allelic series)"
same,binding signal,PAX4 [3],"12.2 upbm affinity estimate (log intensity, higher = more binding, comparable within an allelic series)"
same,binding signal,MSX2 [4],"12.1 upbm affinity estimate (log intensity, higher = more binding, comparable within an allelic series)"
same,binding signal,PAX4 [6],"12 upbm affinity estimate (log intensity, higher = more binding, comparable within an allelic series)"
same,binding signal,SHOX [7],"9.13 upbm affinity estimate (log intensity, higher = more binding, comparable within an allelic series)"
same,binding signal,PAX4 [9],"10.4 upbm affinity estimate (log intensity, higher = more binding, comparable within an allelic series)"
same,binding signal,MSX2 [10],"13.3 upbm affinity estimate (log intensity, higher = more binding, comparable within an allelic series)"
same,binding signal,PAX4 [11],"10.9 upbm affinity estimate (log intensity, higher = more binding, comparable within an allelic series)"
same,binding signal,MSX2 [12],"13.1 upbm affinity estimate (log intensity, higher = more binding, comparable within an allelic series)"
same,binding signal,PAX4 [13],"10.8 upbm affinity estimate (log intensity, higher = more binding, comparable within an allelic series)"
GCAGAGCC,binding signal,SHOX [1],"7.11 upbm affinity estimate (log intensity, higher = more binding, comparable within an allelic series)"
same,binding signal,HOXB6 [15],"8.95 upbm affinity estimate (log intensity, higher = more binding, comparable within an allelic series)"
same,binding signal,SHOX [7],"7.16 upbm affinity estimate (log intensity, higher = more binding, comparable within an allelic series)"
same,binding signal,HOXB6 [16],"8.72 upbm affinity estimate (log intensity, higher = more binding, comparable within an allelic series)"
AATAATAC,binding signal,SHOX [1],"9.32 upbm affinity estimate (log intensity, higher = more binding, comparable within an allelic series)"
same,binding signal,PRRX1 [17],"10.6 upbm affinity estimate (log intensity, higher = more binding, comparable within an allelic series)"
same,binding signal,ALX3 [18],"10.3 upbm affinity estimate (log intensity, higher = more binding, comparable within an allelic series)"
same,binding signal,PRRX1 [19],"12.3 upbm affinity estimate (log intensity, higher = more binding, comparable within an allelic series)"
GCAAATTA,binding signal,SHOX [1],"11.6 upbm affinity estimate (log intensity, higher = more binding, comparable within an allelic series)"
same,binding signal,PAX4 [2],"11.6 upbm affinity estimate (log intensity, higher = more binding, comparable within an allelic series)"
same,binding signal,PAX4 [3],"12.1 upbm affinity estimate (log intensity, higher = more binding, comparable within an allelic series)"
same,binding signal,ALX1 [5],"11.2 upbm affinity estimate (log intensity, higher = more binding, comparable within an allelic series)"
same,binding signal,PAX4 [6],"11.9 upbm affinity estimate (log intensity, higher = more binding, comparable within an allelic series)"
same,binding signal,SHOX [7],"8.89 upbm affinity estimate (log intensity, higher = more binding, comparable within an allelic series)"
same,binding signal,ALX1 [8],"10.8 upbm affinity estimate (log intensity, higher = more binding, comparable within an allelic series)"
same,binding signal,PAX4 [9],"10.3 upbm affinity estimate (log intensity, higher = more binding, comparable within an allelic series)"
same,binding signal,PAX4 [11],"10.8 upbm affinity estimate (log intensity, higher = more binding, comparable within an allelic series)"
same,binding signal,PAX4 [13],"10.8 upbm affinity estimate (log intensity, higher = more binding, comparable within an allelic series)"
same,binding signal,ALX1 [14],"12 upbm affinity estimate (log intensity, higher = more binding, comparable within an allelic series)"
CGCCGGCG,binding signal,SHOX [1],"7.07 upbm affinity estimate (log intensity, higher = more binding, comparable within an allelic series)"
same,binding signal,HOXA2 [20],"7.18 upbm affinity estimate (log intensity, higher = more binding, comparable within an allelic series)"
same,binding signal,ALX3 [21],"7.92 upbm affinity estimate (log intensity, higher = more binding, comparable within an allelic series)"
same,binding signal,SHOX [7],"7.15 upbm affinity estimate (log intensity, higher = more binding, comparable within an allelic series)"
same,binding signal,HOXA2 [22],"10.2 upbm affinity estimate (log intensity, higher = more binding, comparable within an allelic series)"
same,binding signal,ALX3 [18],"7.79 upbm affinity estimate (log intensity, higher = more binding, comparable within an allelic series)"
same,binding signal,ALX3 [23],"7.73 upbm affinity estimate (log intensity, higher = more binding, comparable within an allelic series)"
same,binding signal,ALX3 [24],"7.68 upbm affinity estimate (log intensity, higher = more binding, comparable within an allelic series)"
same,binding signal,HOXA2 [25],"10.3 upbm affinity estimate (log intensity, higher = more binding, comparable within an allelic series)"
same,binding signal,ALX3 [26],"8.03 upbm affinity estimate (log intensity, higher = more binding, comparable within an allelic series)"
same,binding signal,HOXA2 [27],"7.22 upbm affinity estimate (log intensity, higher = more binding, comparable within an allelic series)"
GTACAATA,binding signal,SHOX [1],"8.08 upbm affinity estimate (log intensity, higher = more binding, comparable within an allelic series)"
same,binding signal,HOXB9 [28],"9.8 upbm affinity estimate (log intensity, higher = more binding, comparable within an allelic series)"
same,binding signal,HOXB9 [29],"9.79 upbm affinity estimate (log intensity, higher = more binding, comparable within an allelic series)"
ACTGGGGG,binding signal,SHOX [1],"7.05 upbm affinity estimate (log intensity, higher = more binding, comparable within an allelic series)"
same,binding signal,PAX4 [2],"8.98 upbm affinity estimate (log intensity, higher = more binding, comparable within an allelic series)"
same,binding signal,PAX4 [3],"9.06 upbm affinity estimate (log intensity, higher = more binding, comparable within an allelic series)"
same,binding signal,MSX2 [4],"9.43 upbm affinity estimate (log intensity, higher = more binding, comparable within an allelic series)"
same,binding signal,ALX1 [5],"6.32 upbm affinity estimate (log intensity, higher = more binding, comparable within an allelic series)"
same,binding signal,PAX4 [6],"9.22 upbm affinity estimate (log intensity, higher = more binding, comparable within an allelic series)"
same,binding signal,PITX2,"7.95 upbm affinity estimate (log intensity, higher = more binding, comparable within an allelic series)"
same,binding signal,SHOX [7],"7.08 upbm affinity estimate (log intensity, higher = more binding, comparable within an allelic series)"
same,binding signal,ALX1 [8],"6.52 upbm affinity estimate (log intensity, higher = more binding, comparable within an allelic series)"
same,binding signal,PAX4 [9],"9.12 upbm affinity estimate (log intensity, higher = more binding, comparable within an allelic series)"
same,binding signal,MSX2 [10],"9.41 upbm affinity estimate (log intensity, higher = more binding, comparable within an allelic series)"
same,binding signal,PAX4 [11],"9.07 upbm affinity estimate (log intensity, higher = more binding, comparable within an allelic series)"
same,binding signal,MSX2 [12],"9.45 upbm affinity estimate (log intensity, higher = more binding, comparable within an allelic series)"
same,binding signal,PAX4 [13],"9.15 upbm affinity estimate (log intensity, higher = more binding, comparable within an allelic series)"
same,binding signal,ALX1 [14],"6.23 upbm affinity estimate (log intensity, higher = more binding, comparable within an allelic series)"
